The text below walks through data of PubChem BioAssay (Tox21).

“And” between values parts separate entries of the source, which are not always exact repeats. Equal values may be shown once. Unmarked numbers belong to inactive results. Inconclusive results are not listed. The source made the active and inactive calls. Unless noted, calls follow the shape of the full dose curve.

Experiment [1] is described as follows: Nuclear factor erythroid 2-related factor 2/antioxidant responsive element (Nrf2/ARE) small molecule agonists: luciferase reporter gene qHTS assay in human keratinocytes (AID 1919969; also: nearly all actives have a fitted effect of over 35% in size; also: potency is read from the fitted curve at half-maximal effect). (Reporter assays use an easily measured gene product as a stand-in for the process of interest.)
Experiment [2] deals with Gonadotropin-releasing hormone receptor (Homo sapiens) (UniProt P30968). Put plainly: Human gonadotropin-releasing hormone receptor (GnRHR) small molecule agonists, calcium flux assay in GnRHR-HEK293 cells (AID 1920063). Also: % is scaled to controls: 0 for no effect and ±100 for the full control effect; nearly all actives have a fitted effect of over 35% in size. An outline of the steps: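 HEK293 cells stably expressing human GnRHR were plated 18 h at 37 °C, loaded with calcium dye 1 h at 37 °C, then given compound in agonist mode; fluorescence (Ex/Em 480/540) read kinetically for 3 min at 1 s intervals.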

For experiment [3], the target named is KiSS-1 receptor (Homo sapiens) (UniProt Q969F8). Put plainly: Human kisspeptin (KISS1R) small molecule agonists, calcium flux assay in KISS1R-HEK293 cells (AID 1920064; active = well fitted activation curve with a large enough effect in the repeat runs; also: % is scaled to controls: 0 for no effect and ±100 for the full control effect). An outline of the steps:
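HEK293 cells stably expressing human KISS1R were plated 18 h at 37 °C, loaded with calcium dye for 1 h at 37 °C, then given compound by pin tool. Fluorescence (Ex/Em 480/540) was read kinetically for 3 min.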
(Calcium assays in cells follow changes in intracellular calcium, usually with a dye or a luminescent sensor.)

Experiment [4] is described as follows: G protein-coupled receptor (GPCR) small molecule agonists, calcium flux assay: HEK293 wild type cell line counter screen (AID 1920065). Also: % is scaled to controls: 0 for no effect and ±100 for the full control effect. An outline of the steps:
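Cells were plated and cultured 18 h at 37 C/5% CO2, then loaded with calcium dye for 1 h at 37 C. Compounds in DMSO were pin-transferred in agonist mode, and fluorescence (Ex/Em 480/540) was read kinetically for 3 min at 1 s intervals.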

A short description of experiment [5]: p53 small molecule agonists, cell-based qHTS assay with human liver microsomes (AID 1963577). Also: % is scaled to controls: 0 for no effect and ±100 for the full control effect. An outline of the steps: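 p53RE-bla cells, 4,000/well, compound added after 5 h, with human liver microsomes 0.5 mg/mL and NADPH 0.5 mg/mL final; 16 h at 37 C, then LiveBLAzer 2 h RT, fluorescence.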
For orientation: In qHTS, concentration-response curves come from the screen itself.

Experiment [6] can be described thus: p53 small molecule agonists, cell-based qHTS assay with rat liver microsomes (AID 1963578). Also: % is scaled to controls: 0 for no effect and ±100 for the full control effect. A digest of the protocol:
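p53RE-bla cells, 4,000/well, pre-incubated 5 h, then given compounds plus rat liver microsomes (0.5 mg/mL final) and NADPH (0.5 mg/mL final). Incubation 16 h at 37 C; beta-lactamase reporter read by LiveBLAzer fluorescence after 2 h at room temperature.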

Experiment [7] can be described thus: p53 small molecule agonists, cell-based qHTS assay with human liver microsomes: qHTS cell viability counter screen (AID 1963579). Also: nearly all actives have a fitted effect of over 45% in size. Also: potency is read from the fitted curve at half-maximal effect. A digest of the protocol:
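p53RE-bla cells, 4,000/well, dosed 5 hours after plating, with human liver microsomes (0.5 mg/mL final) plus NADPH (0.5 mg/mL final), 16 hours at 37 C. Viability read as CellTiter-Glo luminescence after 30 min at room temperature.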

The nature of experiment [8]: p53 small molecule agonists, cell-based qHTS assay with rat liver microsomes: qHTS cell viability counter screen (AID 1963580). Also: % is scaled to controls: 0 for no effect and ±100 for the full control effect; nearly all actives have a fitted effect of over 45% in size. A digest of the protocol: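 Viability is assessed in parallel with the p53 reporter read: HCT-116 p53RE-bla cells receive compounds plus rat microsomes and NADPH (0.5 mg/mL final apiece), incubate 16 h at 37 C, and then CellTiter-Glo luminescence is recorded.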

Experiment [9] is described as follows: p53 small molecule agonists, cell-based qHTS assay (AID 1963582; active = well fitted activation curve with a large enough effect in the signal ratio in the repeat runs, not every such curve was filed as active; the % refers to the signal ratio; also: potency is read from the fitted curve at half-maximal effect). An outline of the steps:
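p53RE-bla beta-lactamase reporter cells rested 5 h at 37 C/5% CO2, then received compounds in DMSO by pin transfer and were incubated 16 h at 37 C. LiveBLAzer B/G FRET substrate was loaded for 2 h at room temperature before fluorescence reading.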

The target in experiment [10] is 5-hydroxytryptamine receptor 2A (Homo sapiens) (UniProt P28223). Put plainly: 5-hydroxytryptamine receptor 2A (HTR2A) small molecule antagonists, cell-based qHTS assay (AID 1963586). Also: nearly all actives have a fitted effect of over 45% in size. Also: potency is read from the fitted curve at half-maximal effect. An outline of the steps:
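Antagonist-mode intracellular calcium assay: DOI (4 nM) added after 5 min compound pre-incubation at room temperature to dye-loaded HTR2A-CHO cells. Fluorescence followed for 3 min, sampled every second.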

Experiment [11] has the same target. Put plainly: 5-hydroxytryptamine receptor 2A (HTR2A) small molecule agonists, cell-based qHTS assay (AID 1963587). Also: % is scaled to controls: 0 for no effect and ±100 for the full control effect; nearly all actives have a fitted effect of over 30% in size. An outline of the steps: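 CHO cells stably expressing human HTR2A, plated 18 h, loaded with calcium dye 1 h at 37 C. Agonist mode: compounds added and intracellular calcium fluorescence recorded kinetically for 2 min at 1 sec intervals.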
Experiment [12] has as its target Muscarinic acetylcholine receptor M1 (Homo sapiens) (UniProt P11229). Put plainly: Cholinergic receptor muscarinic 1 (CHRM1) small molecule antagonists, cell-based qHTS assay (AID 1963588). Also: % is scaled to controls: 0 for no effect and ±100 for the full control effect; nearly all actives have a fitted effect of over 40% in size. An outline of the steps: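 CHRM1-CHO calcium-flux assay, antagonist mode. Cells were seeded 18 h, dye-loaded 1 h at 37 C and given compound for 5 min at RT, then acetylcholine was added at 50nM. FDSS fluorescence was read 3 min; 15 concentrations, three runs.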

Experiment [13] deals with Beta-2 adrenergic receptor (Homo sapiens) (UniProt P07550). Put plainly: Adrenergic beta2 receptor (ADRB2) small molecule antagonists, cell-based qHTS assay (AID 1963592). Also: series mostly up to about 92 µM; % is scaled to controls: 0 for no effect and ±100 for the full control effect; nearly all actives have a fitted effect of over 50% in size. A digest of the protocol: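 Cells (CHO, stable ADRB2 overexpression) incubated 18-20hr at 37C; compounds added from DMSO; agonist mix (1nM isoproterenol, 100uM IBMX, 25uM Ro-20-1724) added; 0.5hr RT; d2-cAMP and anti-cAMP-cryptate added; 1hr RT; 665/615 nm read.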

Experiment [14] deals with D(2) dopamine receptor (Homo sapiens) (UniProt P14416). Put plainly: Dopamine D2 receptor (DRD2) small molecule agonists, cell-based qHTS assay (AID 1963594). Also: % is scaled to controls: 0 for no effect and ±100 for the full control effect; nearly all actives have a fitted effect of over 35% in size. A digest of the protocol:
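HEK293 cells stably expressing human DRD2, pre-treated with PDE inhibitor Ro20-1724 (0.1 mM final) and compound 10 min at room temperature, then stimulated with NKH477 (200nM […]) for 30 min. cAMP read by HTRF (665/620 nm).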

Experiment [15] has the same target. Put plainly: Dopamine D2 receptor (DRD2) small molecule antagonists, cell-based qHTS assay (AID 1963595; active = well fitted inhibition curve with a large enough effect in the signal ratio in the repeat runs, with a control signal flat; the % refers to the signal ratio; also: potency is read from the fitted curve at half-maximal effect). An outline of the steps:
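Antagonist mode in DRD2-HEK293 cells: after compound addition with 0.1 mM Ro20-1724, cells received quinpirole (12 nM) and NKH477 (200 nM) for 30 min at room temperature; HTRF cAMP read after 1 h detection.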

Experiment [16] is described as follows: p53 small molecule agonists, cell-based qHTS assay: qHTS cell viability counter screen (AID 1963581). Also: nearly all actives have a fitted effect of over 45% in size. Also: potency is read from the fitted curve at half-maximal effect. A digest of the protocol:
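p53RE-bla HCT-116 cells were exposed to compounds for 16 h at 37 C; after the beta-lactamase FRET read in the same wells, CellTiter-Glo was added and luminescence (intracellular ATP) read after 30 min at room temperature.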

Experiment [17] addresses Muscarinic acetylcholine receptor M1 (Homo sapiens) (UniProt P11229). Put plainly: Cholinergic receptor muscarinic 1 (CHRM1) small molecule agonists, cell-based qHTS assay (AID 1963589). Also: % is scaled to controls: 0 for no effect and ±100 for the full control effect; nearly all actives have a fitted effect of over 35% in size. A digest of the protocol:
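CHO cells stably expressing human CHRM1, seeded 18 h at 37 C/5% CO2, dye-loaded 1 h at 37 C, then given compound in agonist mode; intracellular calcium fluorescence read kinetically at 1 s intervals. Fifteen concentrations, three independent runs.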

Experiment [18] in a line: cAMP Responsive Elements (CRE) small molecule agonists, cell-based qHTS assay (AID 1963590). Also: % is scaled to controls: 0 for no effect and ±100 for the full control effect. An outline of the steps: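 CRE-bla HEK 293T cells in DMEM with 10% dialyzed FBS, NEAA, pyruvate and 25 mM HEPES were plated 18 h at 37 C/5% CO2, then exposed to compounds in DMSO for 3 h before LiveBLAzer B/G FRET substrate addition.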
Experiment [19] in a line: cAMP Responsive Elements (CRE) small molecule antagonists, cell-based qHTS assay (AID 1963591; active = well fitted inhibition curve with a large enough effect in the signal ratio in the repeat runs, not every such curve was filed as active; the % refers to the signal ratio; also: % is scaled to controls: 0 for no effect and ±100 for the full control effect). A digest of the protocol: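 CRE-bla HEK293T cells were plated 18 h at 37 °C/5% CO2, pinned with compound in DMSO, then stimulated with NKH477 at 0.25 uM final for 3 h. LiveBLAzer B/G FRET substrate was added and plates incubated 2 h at room temperature.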

Chain of Muscarinic acetylcholine receptor M1 (Homo sapiens) (P11229 whole entry, looked up): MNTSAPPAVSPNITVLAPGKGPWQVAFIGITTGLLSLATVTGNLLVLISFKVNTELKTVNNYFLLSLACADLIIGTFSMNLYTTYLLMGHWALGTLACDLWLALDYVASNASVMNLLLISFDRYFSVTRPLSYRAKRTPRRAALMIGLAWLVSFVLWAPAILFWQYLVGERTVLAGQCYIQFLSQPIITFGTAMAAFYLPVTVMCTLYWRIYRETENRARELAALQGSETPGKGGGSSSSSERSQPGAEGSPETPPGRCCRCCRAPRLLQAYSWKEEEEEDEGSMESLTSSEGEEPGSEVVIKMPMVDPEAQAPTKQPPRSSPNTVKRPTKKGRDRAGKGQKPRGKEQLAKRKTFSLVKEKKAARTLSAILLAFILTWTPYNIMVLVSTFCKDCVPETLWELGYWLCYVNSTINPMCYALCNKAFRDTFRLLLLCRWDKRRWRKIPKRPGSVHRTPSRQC
Chain of Beta-2 adrenergic receptor (Homo sapiens) (P07550 whole entry, looked up): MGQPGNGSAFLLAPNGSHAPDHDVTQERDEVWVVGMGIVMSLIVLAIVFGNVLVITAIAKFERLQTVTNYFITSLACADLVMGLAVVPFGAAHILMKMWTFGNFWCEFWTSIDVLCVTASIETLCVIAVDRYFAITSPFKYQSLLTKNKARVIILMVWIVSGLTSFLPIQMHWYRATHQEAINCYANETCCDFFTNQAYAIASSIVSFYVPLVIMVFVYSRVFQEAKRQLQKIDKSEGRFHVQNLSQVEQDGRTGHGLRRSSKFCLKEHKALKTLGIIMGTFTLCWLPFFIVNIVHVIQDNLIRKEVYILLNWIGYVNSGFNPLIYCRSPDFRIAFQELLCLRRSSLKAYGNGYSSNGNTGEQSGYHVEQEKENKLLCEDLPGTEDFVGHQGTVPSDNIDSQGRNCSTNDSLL
Chain of Gonadotropin-releasing hormone receptor (Homo sapiens) (P30968 whole entry, looked up): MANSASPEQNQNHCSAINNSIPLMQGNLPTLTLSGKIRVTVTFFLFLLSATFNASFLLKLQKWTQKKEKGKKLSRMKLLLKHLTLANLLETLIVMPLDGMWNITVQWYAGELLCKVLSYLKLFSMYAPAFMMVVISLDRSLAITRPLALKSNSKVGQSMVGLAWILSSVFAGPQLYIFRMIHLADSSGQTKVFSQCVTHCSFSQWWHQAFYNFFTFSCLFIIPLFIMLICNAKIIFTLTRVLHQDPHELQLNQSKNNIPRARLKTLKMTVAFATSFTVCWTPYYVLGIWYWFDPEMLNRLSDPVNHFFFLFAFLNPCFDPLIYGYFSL
Chain of 5-hydroxytryptamine receptor 2A (Homo sapiens) (P28223 whole entry, looked up): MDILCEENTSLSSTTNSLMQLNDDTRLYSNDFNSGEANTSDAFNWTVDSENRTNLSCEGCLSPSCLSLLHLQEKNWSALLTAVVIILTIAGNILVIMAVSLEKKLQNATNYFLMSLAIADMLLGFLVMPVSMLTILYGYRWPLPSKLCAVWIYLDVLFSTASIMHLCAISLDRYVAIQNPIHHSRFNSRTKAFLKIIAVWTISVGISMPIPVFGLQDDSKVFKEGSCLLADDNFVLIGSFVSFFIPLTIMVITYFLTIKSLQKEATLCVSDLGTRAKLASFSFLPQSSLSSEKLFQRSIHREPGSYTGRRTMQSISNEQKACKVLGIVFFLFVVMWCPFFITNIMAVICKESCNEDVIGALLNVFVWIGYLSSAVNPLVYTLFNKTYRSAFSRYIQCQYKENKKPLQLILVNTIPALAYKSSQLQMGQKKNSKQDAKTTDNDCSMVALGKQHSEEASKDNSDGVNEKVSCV
Chain of KiSS-1 receptor (Homo sapiens) (Q969F8 whole entry, looked up): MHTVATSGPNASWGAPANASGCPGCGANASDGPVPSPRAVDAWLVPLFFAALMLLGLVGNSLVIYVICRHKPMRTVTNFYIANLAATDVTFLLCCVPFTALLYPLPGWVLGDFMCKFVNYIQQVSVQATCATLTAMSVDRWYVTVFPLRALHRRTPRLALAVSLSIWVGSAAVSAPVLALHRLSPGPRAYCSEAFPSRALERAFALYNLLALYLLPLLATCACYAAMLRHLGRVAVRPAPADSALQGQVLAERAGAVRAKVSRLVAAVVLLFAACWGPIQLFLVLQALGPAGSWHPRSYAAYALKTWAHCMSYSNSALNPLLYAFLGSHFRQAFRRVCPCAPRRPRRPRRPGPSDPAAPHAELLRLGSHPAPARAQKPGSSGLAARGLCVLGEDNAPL
Chain of D(2) dopamine receptor (Homo sapiens) (P14416 whole entry, looked up): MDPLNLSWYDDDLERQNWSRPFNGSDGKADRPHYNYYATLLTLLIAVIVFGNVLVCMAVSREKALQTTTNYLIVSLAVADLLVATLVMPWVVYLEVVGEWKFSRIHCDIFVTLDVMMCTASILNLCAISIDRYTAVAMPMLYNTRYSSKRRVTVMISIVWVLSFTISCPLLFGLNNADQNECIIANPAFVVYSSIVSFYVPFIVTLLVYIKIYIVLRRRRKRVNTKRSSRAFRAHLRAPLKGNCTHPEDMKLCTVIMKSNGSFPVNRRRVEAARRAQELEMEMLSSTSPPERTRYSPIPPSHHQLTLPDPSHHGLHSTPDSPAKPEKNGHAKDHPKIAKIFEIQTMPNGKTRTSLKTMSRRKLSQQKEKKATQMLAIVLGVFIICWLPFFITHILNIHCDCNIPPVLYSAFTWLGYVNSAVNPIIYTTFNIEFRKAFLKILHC

Turning to `COc1ccc(C(=O)/C(Br)=C\C(=O)O)cc1`, the figures for the Potency in experiment [1], in [7] and in [9] were 54.5 µM (active), 45.8 µM (active) and 32.4 µM (active), respectively. The Potency entry in experiment [2], in experiment [3], in experiment [4], in experiment [5], in experiment [6] and in experiment [8] was “inactive” each time. Further, the Potency entry in experiment [10], in experiment [11], in experiment [12], in experiment [13], in [14] and in experiment [15] was “inactive” in each case.

For the compound `c1ccc(-c2ccc(C(c3ccccc3)n3ccnc3)cc2)cc1` (stereo not given), in experiment [1], the Potency was 29.8 µM (active). For the same compound, the Potency result in experiment [2], in experiment [3], in experiment [4], in experiment [5], in experiment [6] and in experiment [7] was “inactive” each time. The Potency entry in experiment [8], in [16], in experiment [11], in experiment [17], in [18] and in experiment [13] was “inactive” in each case. In addition, the Potency result in [14] and in experiment [15] was “inactive” throughout.

With `O=C(OC[C@H]1O[C@@H](OC(=O)c2cc(O)c(O)c(OC(=O)c3cc(O)c(O)c(O)c3)c2)[C@H](OC(=O)c2cc(O)c(O)c(OC(=O)c3cc(O)c(O)c(O)c3)c2)[C@@H](OC(=O)c2cc(O)c(O)c(OC(=O)c3cc(O)c(O)c(O)c3)c2)[C@@H]1OC(=O)c1cc(O)c(O)c(OC(=O)c2cc(O)c(O)c(O)c2)c1)c1cc(O)c(O)c(OC(=O)c2cc(O)c(O)c(O)c2)c1`, the activity, positive = activation in experiment [1] is -5.14% [at 19 µM]. The activity change in experiment [2] is -0.655% [at 11.8 µM, active compounds read high]. Besides, the activation was -0.551% [at 15.8 µM] in [3]; 0.5% [at 11.8 µM] in experiment [4]; -11.4% [at 13.5 µM] in experiment [5]; -4% [at 13.6 µM] in experiment [6]; 4.01% [at 19 µM] in experiment [18]. The figures for the activity change, negative = cytotoxicity in [7] and in experiment [8] were 8.38% [at 13.5 µM] and 7.08% [at 13.5 µM], respectively. In [9], the Potency was 11 µM (active).

As to `CCc1c(C(=O)NN2CCCCC2)nn(-c2ccc(Cl)cc2Cl)c1-c1ccc(Br)cc1`, the Potency entry in experiment [1], in [2], in [3], in [4], in experiment [5] and in experiment [6] was “inactive” throughout. Further, the Potency entry in experiment [10], in experiment [11], in [17], in experiment [19], in [13] and in [15] was “inactive” throughout. The Potency in experiment [7] was 40.8 µM (active); in [16], 36.3 µM (active).

In the case of `O=c1[nH]c2ccccc2n1CCCN1CCN(C(c2ccccc2)c2ccccc2)CC1`, the Potency result in experiment [1], in experiment [2], in experiment [3], in experiment [4], in experiment [5] and in experiment [6] was “inactive” each time. The Potency result in [7], in experiment [8], in experiment [11], in [12], in experiment [17] and in experiment [13] was “inactive” each time. The Potency entry in [14] was “inactive”. Besides, the Potency is 0.0052 µM (active) in [10] and 11.9 µM (active) in experiment [15].

`O=c1cc(-c2ccccc2)oc2cc(O)cc(O)c12`: in experiment [1], the Potency is 24.3 µM (active). In addition, the Potency entry in experiment [2], in experiment [3], in experiment [4], in experiment [5], in experiment [6] and in [7] was “inactive” each time. In addition, the Potency entry in [8], in experiment [16], in experiment [11], in experiment [12], in experiment [17] and in [13] was “inactive” throughout. Further, the Potency entry in experiment [14] and in [15] was “inactive” throughout.

As to `C=CC(=O)OCCCCCCOC(=O)C=C`, in experiment [1], the Potency is 27.6 µM (active) and 24.3 µM (active). For the same compound, the Potency result in experiment [2], in [3], in experiment [4], in experiment [5], in [6] and in [7] was “inactive” in each case. Moreover, the Potency entry in [8], in experiment [16], in experiment [10], in experiment [11], in experiment [12] and in [17] was “inactive” each time. In addition, the Potency result in [19], in experiment [13] and in [15] was “inactive” throughout.
